Data as given in PubChem BioAssay (Tox21).
Results filed as inconclusive are left out. Entries that show only a call come without a potency. Values without a mark were called inactive. The source made the active and inactive calls. Calls follow the shape of the dose curve; as a rule, active = well fitted curve in the direction sought with a large enough effect in the repeat runs; inconclusive = weak or mixed curves; inactive = no such curve, though single readings can be large; an effect the other way counts as inactive or inconclusive.

Tests used:
[1] = qHTS RealTime-Glo MT Cell Viability Assay in HepG2 cells - 40 hour (AID 1224870); also: nearly all actives have a fitted effect of over 50% in size; also: potency is read from the fitted curve at half-maximal effect
In short: (§1)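 Real-time viability: cells seeded at 600 per well together with NanoLuc and cell-permeant prosubstrate, compounds added after 5 h incubation. Luminescence tracked at 0, 8, 16, 24, 32 and 40 h of exposure.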

[2] = A CellTox Green Cytotoxicity Assay to monitor cytotoxicity in HEK293 cells - 40 hour (AID 1224871); also: nearly all actives have a fitted effect of over 45% in size; also: potency is read from the fitted curve at half-maximal effect
In short: (§2)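 Tox21 screen in HEK293: membrane-impermeant cyanine dye fluoresces on binding dead-cell DNA; compound pinned 5 h post-seeding, plates held at 37 C, signal read repeatedly through 40 h.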

[3] = qHTS RealTime-Glo MT Cell Viability Assay in HEK293 cells - 16 hour (AID 1224872); also: top concentration of the series differs between compounds; nearly all actives have a fitted effect of over 50% in size
In short: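 Reads taken at 0, 8, 16, 24, 32 and 40 h from the same wells. HEK293 cells (600/well) carried RealTime-Glo reagents from seeding, with compound added after a 5 h settle at 37 C.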

[4] = qHTS RealTime-Glo MT Cell Viability Assay in HepG2 cells - 8 hour (AID 1224873); also: nearly all actives have a fitted effect of over 55% in size
In short: as §1

[5] = A CellTox Green Cytotoxicity Assay to monitor cytotoxicity in HEK293 cells - 24 hour (AID 1224875); also: nearly all actives have a fitted effect of over 45% in size; also: potency is read from the fitted curve at half-maximal effect; as to activity change: series mostly up to about 77 µM
In short: as §2

[6] = A CellTox Green Cytotoxicity Assay to monitor cytotoxicity in HepG2 cells - 16 hour (AID 1224876); also: nearly all actives have a fitted effect of over 45% in size; also: potency is read from the fitted curve at half-maximal effect
In short: (§3)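 Measurements at 0, 8, 16, 24, 32 and 40 h of treatment captured CellTox Green fluorescence in HepG2 cells that had been co-plated with reagent and preincubated 5 h at 37 C/5% CO2.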

[7] = qHTS RealTime-Glo MT Cell Viability Assay in HepG2 cells - 32 hour (AID 1224877); also: nearly all actives have a fitted effect of over 55% in size; also: potency is read from the fitted curve at half-maximal effect
In short: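 HepG2 suspension premixed with RealTime-Glo reagents is plated at 600 cells per well and left 5 h at 37 C/5% CO2. Compounds in DMSO then go in, and bioluminescence reflecting viable cell number is recorded over 40 h.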

[8] = A CellTox Green Cytotoxicity Assay to monitor cytotoxicity in HepG2 cells - 24 hour (AID 1224878); also: nearly all actives have a fitted effect of over 45% in size; also: potency is read from the fitted curve at half-maximal effect
In short: as §3

[9] = qHTS RealTime-Glo MT Cell Viability Assay in HEK293 cells - 40 hour (AID 1224874); settings: RealTime-Glo luminescence; max response: stronger effect = lower value; also: nearly all actives have a fitted effect of over 50% in size
In short: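 HEK293 + NanoLuc + prosubstrate, 600 cells/well; 5 h, 37 C/5% CO2; compound 23 nL in DMSO by pintool; 37 C; luminescence read at 0, 8, 16, 24, 32 and 40 h time points.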

[10] = A CellTox Green Cytotoxicity Assay to monitor cytotoxicity in HepG2 cells - 40 hour (AID 1224879); also: nearly all actives have a fitted effect of over 40% in size; also: potency is read from the fitted curve at half-maximal effect
In short: as §3

Row | SMILES | Potency [1] | Potency [2] | Potency [3] | outcome [4] | Potency [5] | Potency [6] | Potency [7] | Potency [8] | activity change, negative = cytotoxic [1] | cytotoxicity increase [2] | activity change, negative = cytotoxicity [3] | viability change, negative = cytotoxic [4] | max response [9] [%] | activity change [5] | cytotoxicity increase [6] | cytotoxicity [8] | Potency [10]
1 | C(=C(c1ccccc1)c1ccccc1)c1ccccc1 | inactive | inactive | inactive | inactive | inactive | inactive | inactive | inactive |  |  |  |  |  |  |  |  | 
2 | O=S(=O)(O)c1ccccc1O | inactive | inactive | inactive | inactive | inactive | inactive | inactive | inactive |  |  |  |  |  |  |  |  | 
3 | NC(=S)Nc1cccc2ccccc12 |  |  |  |  |  |  |  |  | -4.8% [at 6.97 µM] | 0.339% [at 6.97 µM] | 14.8% [at 6.97 µM] | 2.4% [at 6.97 µM] | 16.5 | 0.127% [at 6.97 µM, stronger effect = higher value] | 1.42% [at 6.97 µM] | -1.06% [at 6.97 µM] | 
4 | Nc1ccn(C2CO[C@H](CO)O2)c(=O)n1 (stereo not given in full) | inactive | 15.1 µM (active) | inactive | inactive | 19 µM (active) | 8.49 µM (active) | inactive | 6.74 µM (active) |  |  |  |  | -2.21 |  |  |  | 7.56 µM (active)
5 | O=C(O)/C=C/c1ccc(/C=C/C(=O)O)cc1 | inactive | inactive | inactive | inactive | inactive | inactive |  | inactive |  |  |  |  | 3.8 |  |  |  | inactive
6 | CSc1ccc(C=O)cc1 | inactive | inactive | inactive | inactive | inactive | inactive | inactive | inactive |  |  |  |  | 0.555 |  |  |  | inactive
7 | CN(C)CCn1nnnc1SCC1=C(C(=O)O)N2C(=O)[C@@H](NC(=O)Cc3csc(N)n3)[C@H]2SC1 | inactive | inactive | inactive | inactive | inactive | inactive |  | inactive |  |  |  |  | 13.3 |  |  |  | inactive
8 | Nc1nc2c(ncn2CCC(CO)CO)c(=O)[nH]1 | inactive | inactive | inactive | inactive | inactive | inactive |  | inactive |  |  |  |  | 0.17 |  |  |  | inactive
9 | CC(C)COC(=O)C(C)C | inactive | inactive | inactive | inactive | inactive | inactive | inactive | inactive |  |  |  |  | 3.76 |  |  |  | inactive
10 | CCCCOCC(C)OCC(C)O (stereo not given) | inactive | inactive | inactive | inactive | inactive | inactive |  | inactive |  |  |  |  | 2.63 |  |  |  | inactive
11 | O=C(O)c1ccccc1-c1ccc(C(F)(F)F)cc1 | inactive | inactive | inactive | inactive | inactive | inactive |  | inactive |  |  |  |  | 7.22 |  |  |  | inactive
12 | CCCCCN(CCCCC)C(=O)C(CCC(=O)O)NC(=O)c1ccc(Cl)c(Cl)c1 (stereo not given) | inactive | inactive | inactive | inactive | inactive | inactive | inactive | inactive |  |  |  |  |  |  |  |  | inactive
13 | CCCC(C)C(=O)O (stereo not given) | inactive | inactive | inactive | inactive | inactive | inactive |  | inactive |  |  |  |  | -23.4 |  |  |  | inactive
14 | CCCCCCCCC=O | inactive | inactive | inactive | inactive | inactive |  | inactive |  |  |  |  |  | -0.417 |  |  |  | 
15 | O=C(O)c1cccc(C(=O)O)n1 | inactive | inactive | inactive | inactive | inactive | inactive |  | inactive |  |  |  |  | -0.906 |  |  |  | inactive
16 | COCCOC(=O)CC#N | inactive | inactive | inactive | inactive | inactive | inactive |  | inactive |  |  |  |  | 1.9 |  |  |  | inactive
17 | CCN1CCN(c2cc3c(cc2F)c(=O)c(C(=O)O)cn3C2CC2)CC1 | inactive | inactive | inactive | inactive | inactive | inactive | inactive | inactive |  |  |  |  |  |  |  |  | 
18 | O=C(CCOCCOCCOCCOCCC(=O)Nc1c(I)cc(I)c(C(=O)O)c1I)Nc1c(I)cc(I)c(C(=O)O)c1I | inactive | inactive | inactive | inactive | inactive | inactive |  | inactive |  |  |  |  |  |  |  |  | inactive
19 | O=[N+]([O-])c1ccc(CCO)cc1 | inactive | inactive | inactive | inactive | inactive | inactive |  | inactive |  |  |  |  |  |  |  |  | inactive
20 | Cc1cc(C)c(NC(=O)CN(CC(=O)O)CC(=O)O)c(C)c1Br | inactive | inactive | inactive | inactive | inactive | inactive | inactive | inactive |  |  |  |  |  |  |  |  | inactive
21 | CC(C)CCCC(C)NCCC(C)C (stereo not given) | inactive | inactive | inactive |  | inactive | inactive | inactive | inactive |  |  |  |  | 0.252 |  |  |  | inactive
22 | CNc1ncnc2nc[nH]c12 | inactive | inactive | inactive | inactive | inactive | inactive |  | inactive |  |  |  |  |  |  |  |  | inactive
23 | NS(=O)(=O)c1cc2c(cc1Cl)NC(CSCc1ccccc1)=NS2(=O)=O | inactive | inactive | inactive |  | inactive | inactive | inactive | inactive |  |  |  |  | -0.803 |  |  |  | inactive
24 | CCCCCCCCCCCCI | 22 µM (active) | inactive | inactive |  | inactive | inactive | 24.7 µM (active) | inactive |  |  |  |  | -9.8 |  |  |  | inactive
